# Like-named read-outs stand apart in the source and are kept apart here.
# Test system: PRKD3
# Settings: read-out: apparent Kd, n = 1
substance,measurement,setting,value
Lestaurtinib,potency estimated from few doses,"compound concentrations:100 nM and 1000 nM (sheet 'Lestaurtinib' of Supplementary Table 1),run:Lestaurtinib_02438_R1,Plate:MR008",84.2 nM
same,potency estimated from few doses,"compound concentrations:100 nM and 1000 nM (sheet 'Lestaurtinib' of Supplementary Table 1),run:Lestaurtinib_02438_R2,Plate:MR008",51.6 nM
same,potency estimated from few doses,"compound concentrations:100 nM and 1000 nM (sheet 'Lestaurtinib' of Supplementary Table 1),run:Lestaurtinib_02438_R3,Plate:MR008",82.5 nM
same,potency estimated from few doses,"compound concentrations:100 nM and 1000 nM (sheet 'Lestaurtinib' of Supplementary Table 1),run:Lestaurtinib_02443_R1,Plate:MR009",91.7 nM
same,potency estimated from few doses,"compound concentrations:100 nM and 1000 nM (sheet 'Lestaurtinib' of Supplementary Table 1),run:Lestaurtinib_02473_R1,Plate:MR010",77.7 nM
same,potency estimated from few doses,"compound concentrations:100 nM and 1000 nM (sheet 'Lestaurtinib' of Supplementary Table 1),run:Lestaurtinib_02473_R3,Plate:MR010",79.7 nM
same,potency estimated from few doses,"compound concentrations:100 nM and 1000 nM (sheet 'Lestaurtinib' of Supplementary Table 1),run:Lestaurtinib_02482_R1,Plate:MR011",95.2 nM
same,potency estimated from few doses,"compound concentrations:100 nM and 1000 nM (sheet 'Lestaurtinib' of Supplementary Table 1),run:Lestaurtinib_02482_R3,Plate:MR011",132 nM
same,potency estimated from few doses,"compound concentrations:100 nM and 1000 nM (sheet 'Lestaurtinib' of Supplementary Table 1),run:Lestaurtinib_02487_R1,Plate:MR012",90.9 nM
same,potency estimated from few doses,"compound concentrations:100 nM and 1000 nM (sheet 'Lestaurtinib' of Supplementary Table 1),run:Lestaurtinib_02487_R2,Plate:MR012",84.9 nM
same,potency estimated from few doses,"compound concentrations:100 nM and 1000 nM (sheet 'Lestaurtinib' of Supplementary Table 1),run:Lestaurtinib_02487_R3,Plate:MR012",94.1 nM
same,potency estimated from few doses,"compound concentrations:100 nM and 1000 nM (sheet 'Lestaurtinib' of Supplementary Table 1),run:Lestaurtinib_02496_R2,Plate:MR013",79 nM
same,potency estimated from few doses,"compound concentrations:100 nM and 1000 nM (sheet 'Lestaurtinib' of Supplementary Table 1),run:Lestaurtinib_02496_R3,Plate:MR013",79.4 nM
same,potency estimated from few doses,"compound concentrations:100 nM and 1000 nM (sheet 'Lestaurtinib' of Supplementary Table 1),run:Lestaurtinib_02566_R2,Plate:MR014",57.7 nM
same,potency estimated from few doses,"compound concentrations:100 nM and 1000 nM (sheet 'Lestaurtinib' of Supplementary Table 1),run:Lestaurtinib_02566_R3,Plate:MR014",52.9 nM
same,potency estimated from few doses,"compound concentrations:100 nM and 1000 nM (sheet 'Lestaurtinib' of Supplementary Table 1),run:Lestaurtinib_02572_R1,Plate:MR015",45.9 nM
same,potency estimated from few doses,"compound concentrations:100 nM and 1000 nM (sheet 'Lestaurtinib' of Supplementary Table 1),run:Lestaurtinib_02577_R1,Plate:MR016",100 nM
same,potency estimated from few doses,"compound concentrations:100 nM and 1000 nM (sheet 'Lestaurtinib' of Supplementary Table 1),run:Lestaurtinib_02577_R2,Plate:MR016",87.6 nM
same,potency estimated from few doses,"compound concentrations:100 nM and 1000 nM (sheet 'Lestaurtinib' of Supplementary Table 1),run:Lestaurtinib_02577_R3,Plate:MR016",59.2 nM
same,potency estimated from few doses,"compound concentrations:100 nM and 1000 nM (sheet 'Lestaurtinib' of Supplementary Table 1),run:Lestaurtinib_02584_R1,Plate:MR017",95.1 nM
same,potency estimated from few doses,"compound concentrations:100 nM and 1000 nM (sheet 'Lestaurtinib' of Supplementary Table 1),run:Lestaurtinib_02584_R2,Plate:MR017",100 nM
same,potency estimated from few doses,"compound concentrations:100 nM and 1000 nM (sheet 'Lestaurtinib' of Supplementary Table 1),run:Lestaurtinib_02584_R3,Plate:MR017",113 nM
same,potency estimated from few doses,"compound concentrations:100 nM and 1000 nM (sheet 'Lestaurtinib' of Supplementary Table 1),run:Lestaurtinib_02601_R2,Plate:MR018",71.2 nM
same,potency estimated from few doses,"compound concentrations:100 nM and 1000 nM (sheet 'Lestaurtinib' of Supplementary Table 1),run:Lestaurtinib_02601_R3,Plate:MR018",77.1 nM
same,potency estimated from few doses,"compound concentrations:100 nM and 1000 nM (sheet 'Lestaurtinib' of Supplementary Table 1),run:Lestaurtinib_02606_R1,Plate:MR019",69.4 nM
same,potency estimated from few doses,"compound concentrations:100 nM and 1000 nM (sheet 'Lestaurtinib' of Supplementary Table 1),run:Lestaurtinib_02606_R2,Plate:MR019",130 nM
same,potency estimated from few doses,"compound concentrations:100 nM and 1000 nM (sheet 'Lestaurtinib' of Supplementary Table 1),run:Lestaurtinib_02606_R3,Plate:MR019",130 nM
same,potency estimated from few doses,"compound concentrations:100 nM and 1000 nM (sheet 'Lestaurtinib' of Supplementary Table 1),run:Lestaurtinib_02624_R1,Plate:MR020",67.4 nM
same,potency estimated from few doses,"compound concentrations:100 nM and 1000 nM (sheet 'Lestaurtinib' of Supplementary Table 1),run:Lestaurtinib_02624_R2,Plate:MR020",90.4 nM
same,potency estimated from few doses,"compound concentrations:100 nM and 1000 nM (sheet 'Lestaurtinib' of Supplementary Table 1),run:Lestaurtinib_02624_R3,Plate:MR020",79.8 nM
same,potency estimated from few doses,"compound concentrations:100 nM and 1000 nM (sheet 'Lestaurtinib' of Supplementary Table 1),run:Lestaurtinib_02724_R1,Plate:MR021",56.1 nM
same,potency estimated from few doses,"compound concentrations:100 nM and 1000 nM (sheet 'Lestaurtinib' of Supplementary Table 1),run:Lestaurtinib_02724_R2,Plate:MR021",71.1 nM
same,potency estimated from few doses,"compound concentrations:100 nM and 1000 nM (sheet 'Lestaurtinib' of Supplementary Table 1),run:Lestaurtinib_02724_R3,Plate:MR021",59.7 nM
same,potency estimated from few doses,"compound concentrations:100 nM and 1000 nM (sheet 'Lestaurtinib' of Supplementary Table 1),run:Lestaurtinib_02741_R1,Plate:MR023",88.2 nM
same,potency estimated from few doses,"compound concentrations:100 nM and 1000 nM (sheet 'Lestaurtinib' of Supplementary Table 1),run:Lestaurtinib_02741_R2,Plate:MR023",56.3 nM
same,potency estimated from few doses,"compound concentrations:100 nM and 1000 nM (sheet 'Lestaurtinib' of Supplementary Table 1),run:Lestaurtinib_02741_R3,Plate:MR023",88.4 nM
same,potency estimated from few doses,"compound concentrations:100 nM and 1000 nM (sheet 'Lestaurtinib' of Supplementary Table 1),run:Lestaurtinib_02748_R1,Plate:MR024",86 nM
same,potency estimated from few doses,"compound concentrations:100 nM and 1000 nM (sheet 'Lestaurtinib' of Supplementary Table 1),run:Lestaurtinib_02748_R3,Plate:MR024",98 nM
same,potency estimated from few doses,"compound concentrations:100 nM and 1000 nM (sheet 'Lestaurtinib' of Supplementary Table 1),run:Lestaurtinib_02752_R1,Plate:MR025",92.9 nM
same,potency estimated from few doses,"compound concentrations:100 nM and 1000 nM (sheet 'Lestaurtinib' of Supplementary Table 1),run:Lestaurtinib_02752_R3,Plate:MR025",99.3 nM
same,potency estimated from few doses,"compound concentrations:100 nM and 1000 nM (sheet 'Lestaurtinib' of Supplementary Table 1),run:Lestaurtinib_02765_R3,Plate:MR026",82.4 nM
same,potency estimated from few doses,"compound concentrations:100 nM and 1000 nM (sheet 'Lestaurtinib' of Supplementary Table 1),run:Lestaurtinib_02766_R1,Plate:MR027",99.2 nM

# — paper PMC11062922 (Nature Chemical Biology, 2023)
